Results filed as inconclusive are left out. Values without a mark were called inactive. Activity calls are given as the source filed them. Calls follow the shape of the dose curve; as a rule, active = well fitted curve in either direction with a large enough effect (not every such curve was filed as active); inconclusive = small, poorly fitted or top-dose-only effect, or another doubt; inactive = flat fitted curve, though single readings scatter. Starred links: 1 amine or outer side, 2 acyl side, 3 side chain; linkers in the order of their positions; H or OH if unused. Positions of bridges follow the written chain, without caps; N, C: chain ends. Bridge positions count the residues as written; N and C are the ends. Non-standard residues stand in square brackets, D forms with d. Square brackets hold non-standard residues; d marks the D form. Residues, ends and D or L forms follow the SMILES beside them. Peptide text beside a SMILES is read from it. * marks the point of attachment. *: point of attachment. Ileψ(thiazoline)Cys = CC[C@H](C)[C@H](N)C1=N[C@H](C(=O)*)CS1; X1 = NC1=N[C@@H](O)C[C@@H]([C@@H](N[*:1])C(=O)[*:2])N1; ΔAla(Z-3-ureido) = NC(=O)N/C=C(\N)C(=O)O; d(aIle) = CC[C@H](C)[C@@H](N)C(=O)O; β3hOrn = NCCC[C@H](N)CC(=O)*; dOrn = NCCC[C@@H](N)C(=O)O; Dap = NC[C@H](N)C(=O)O

Here are results for 26 compounds from PubChem BioAssay (NCATS).
% is scaled to controls: 0 for no effect and ±100 for the full control effect.

A short description of one experiment: AP1 Signaling Pathway (AID 357).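 Also: ME-180 reporter cells stimulated with EGF at its EC50 level.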 To be noted: ME-180 (cervical carcinoma) AP-1-bla reporter, EGF-induced, beta-lactamase ratio, 5 h; series mostly up to 17.2 µM. A digest of the protocol: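 Beta-lactamase reporter under AP-1 response element, ME-180 background. Stimulus: EC50 EGF. Compound exposure 5 h, 37 °C. Detection: CCF4, 2.5 h RT, 460/530 nm. Values: AC50 from titration.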
Take `CC1(C)S[C@@H]2[C@H](NC(=O)[C@@H](N)c3ccc(O)cc3)C(=O)N2[C@H]1C(=O)O`: the result was inactive.
On the same count and under the same terms, with `C[C@H](CCC(=O)O)[C@H]1CC[C@@H]2[C@H]3[C@@H](CC[C@@]21C)[C@]1(C)CC[C@H](O)C[C@@H]1C[C@@H]3O` the entry was “inactive”; with `O=C(O)[C@@H](O)[C@@H](O)[C@@H](O[C@H]1O[C@@H](CO)[C@@H](O)[C@@H](O)[C@@H]1O)[C@@H](O)CO`, “inactive”; with `O=C(N[C@@H](CO)[C@@H](O)c1ccc([N+](=O)[O-])cc1)C(Cl)Cl`, “inactive”.
Still for that read-out and setting: with `CN1CCC2(CC1)CCN(C(=O)c1ccncc1)CC2` the entry was “inactive”.
The same measure, in the same setting: with `CN(C)CCO[C@@H](c1ccc(Cl)cc1)c1ccccn1` the entry was “inactive”; with `O=C(O)COCCN1CCN([C@@H](c2ccccc2)c2ccc(Cl)cc2)CC1`, “inactive”.
On to `CC(=O)O[C@H]1C[C@H]2CC[C@@H]3[C@@H](CC[C@]4(C)[C@H](OC(C)=O)[C@H]([N+]5(C)CCCCC5)C[C@@H]34)[C@]2(C)C[C@H]1[N+]1(C)CCCCC1`, for which the outcome was inactive.
Still for that read-out and setting: with `CCN(CC)CCOC(=O)[C@@H](Cc1cccc2ccccc12)C[C@@H]1CCCO1` the entry was “inactive”; with `Clc1ccc([C@H](Cn2ccnc2)OCc2c(Cl)cccc2Cl)c(Cl)c1`, “inactive”; with `C[C@@H](CNC1CCCCC1)OC(=O)c1ccccc1`, “inactive”.
Same read-out and setting: with `CC[C@H](CO)NCCN[C@@H](CC)CO` the entry was “inactive”; with `CC[N+]1(C)[C@@H]2CC[C@H]1CC(OC(=O)[C@H]1CC[C@@](C(=O)OC3C[C@H]4CC[C@@H](C3)[N+]4(C)CC)(c3ccccc3)c3ccccc31)C2` (some centres not stated), “inactive”.
Still for that read-out and setting: in the case of `C[C@@]12C=CC(=O)C=C1CC[C@H]1[C@H]3CC[C@](O)(C(=O)CO)[C@]3(C)CC(=O)[C@@H]12` it was “inactive”; in that of `CO[C@@H]1C=CO[C@]2(C)Oc3c(C)c(O)c4c(O)c(c(C=NN5CCN(C)CC5)c(O)c4c3C2=O)NC(=O)C(C)=CC=C[C@H](C)[C@H](O)[C@H](C)[C@H](O)[C@H](C)[C@H](OC(C)=O)[C@H]1C`, “inactive”.

The nature of a further experiment: NFAT Signaling Pathway (AID 444).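 Also: carbachol stimulus at about its EC50 of 1 µM final.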 The following applies: Jurkat NFAT-bla M1, carbachol, beta-lactamase ratio, 5 h; at 17.2 µM (top of the series) unless noted. The gist of the method:
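Jurkat cells with NFAT-driven β-lactamase reporter and co-expressed M1 receptor, stimulated with carbachol (final 1 uM, ~EC50), compound titration, 5 h at 37 °C. CCF4 loaded 1 h at RT; 460/530 nm ratio gave %activity and AC50.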
With `CC[C@]1(c2ccccc2)NC(=O)N(C)C1=O`, the activity change, negative = inhibition is -14.9%.
On the same count and under the same terms, in the case of `C[C@H](CCC(=O)O)[C@H]1CC[C@@H]2[C@@H]3[C@@H](O)C[C@H]4C[C@@H](O)CC[C@@]4(C)[C@H]3CC[C@@]21C` it was 14.2%; in that of `CC(C)(CO)[C@H](O)C(=O)NCCC(=O)O`, 8.26%.
As for `C[N+]1(C)CC[C@@H](OC(=O)[C@@](O)(c2ccccc2)C2CCCC2)C1`, the activity change, negative = inhibition is -43.8% (active).
Same read-out and setting: with `O=C(O)c1cc2ccccc2c(Cc2cc3ccccc3c(C(=O)O)c2O)c1O` (tested in a mixture with another compound) the figure was -23%; with `CCC(=O)OCC(=O)[C@@]1(OC(=O)CC)[C@H](C)C[C@@H]2[C@@H]3[C@H]([C@@H](O)C[C@@]21C)[C@]1(C)C=CC(=O)C=C1C[C@@H]3Cl`, 14%; with `C[C@H](C(=O)O)c1cccc(Oc2ccccc2)c1`, 4.26%.
Take `NCCC[C@H](N)CC(=O)N[C@H]1CNC(=O)[C@@H]([C@@H]2C[C@H](O)N=C(N)N2)NC(=O)/C(=C/NC(N)=O)NC(=O)[C@@H](CO)NC(=O)[C@@H](CO)NC1=O` (β3hOrn-[Dap][dS][dS][ΔAla(Z-3-ureido)][X1]; lactam 1-C): the activity change, negative = inhibition is -11.1%.
The same measure, in the same setting: in the case of `CCOC(=O)O[C@@H](C)OC(=O)[C@@H]1N2C(=O)[C@@H](NC(=O)[C@@H](N)c3ccccc3)[C@H]2SC1(C)C` it was -4.72%.
Same read-out and setting: with `CC#C[C@@]1(O)CC[C@H]2[C@@H]3CCC4=CC(=O)CCC4=C3[C@H](c3ccc(N(C)C)cc3)C[C@]21C` the figure was 15.9%; with `CC[C@H](C)[C@H](N)C1=N[C@H](C(=O)N[C@@H](CC(C)C)C(=O)N[C@@H](CCC(=O)O)C(=O)N[C@@H](C(=O)N[C@H]2CCCCNC(=O)[C@@H](CC(N)=O)NC(=O)[C@@H](CC(=O)O)NC(=O)[C@@H](Cc3cnc[nH]3)NC(=O)[C@@H](Cc3ccccc3)NC(=O)[C@@H]([C@@H](C)CC)NC(=O)[C@@H](CCCN)NC2=O)[C@@H](C)CC)CS1` ({Ileψ(thiazoline)Cys}-LE[d(aIle)]K[dOrn][d(aIle)][dF][dH][dD][dN]; lactam 4-C), 1.53%; with `CC1(C)S[C@@H]2[C@H](NC(=O)[C@@H](N)c3ccc(O)cc3)C(=O)N2[C@H]1C(=O)O`, -4.29%.
With `C[C@H](CCC(=O)O)[C@H]1CC[C@@H]2[C@H]3[C@@H](CC[C@@]21C)[C@]1(C)CC[C@H](O)C[C@@H]1C[C@@H]3O`, the activity change, negative = inhibition was -6.74%.
Still for that read-out and setting: with `O=C(N[C@@H](CO)[C@@H](O)c1ccc([N+](=O)[O-])cc1)C(Cl)Cl` the figure was -12.6%.
For the compound `CC[C@H](CO)NCCN[C@@H](CC)CO`, the activity change, negative = inhibition is -11.9%.
Same read-out and setting: in the case of `C[C@@]12C=CC(=O)C=C1CC[C@H]1[C@H]3CC[C@](O)(C(=O)CO)[C@]3(C)CC(=O)[C@@H]12` it was -19.6%.
For the compound `CO[C@@H]1C=CO[C@]2(C)Oc3c(C)c(O)c4c(O)c(c(C=NN5CCN(C)CC5)c(O)c4c3C2=O)NC(=O)C(C)=CC=C[C@H](C)[C@H](O)[C@H](C)[C@H](O)[C@H](C)[C@H](OC(C)=O)[C@H]1C`, the activity change, negative = inhibition was -8.69%.
